# Source: PubChem
# Compounds with a hit are over-represented: about 2.4% of the library has one in this group of screens.
# PABP FP inh = blocks human PABP binding to poly(A) RNA. P11940. fluorescence polarization. inhibition, % at 35 µM. 290,000 tested, 1% active. AID 2014;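 further: calls also rest on retests at 20 µM and on dose response follow-up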
# PfM18AAP inh-1 = PfM18AAP enzyme inhibition; recombinant PfM18AAP, H-Glu-NHMec fluorogenic cleavage; inhibition, % at 7.35 µM; 290,000 tested, 1.2% active; AID 1822;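 active means inhibition above the campaign mean inhibition over all tested compounds plus 3 SD, cut at about 28% in these data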;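 further: 0% = plate median of test compound wells and 100% = 2 mM ZnCl2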
# PERK inhibitor = inhibitors of human PERK kinase; Q9NZJ5; CHO PERK-DD fusion, SEAP luminescence translation reporter; inhibition, % at 5.6 µM; 220,000 tested, 0.17% active; AID 1416;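 active means inhibition above the mean inhibition of all tested compounds plus 3 SD, set separately per screening campaign, cut at about 2.9% in these data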;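 further: PERK kinase domain activated by AP20187 dimerizer at 100 nM; 0% = DMSO with dimerizer and 100% = rapamycin at 8.4 µM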
# PABP1 MLLE inh = blocks PAM2 peptide binding to the PABP1 MLLE domain. P11940. GST-MLLE / FITC-PAM2 fluorescence polarization. inhibition, % at 20 µM. 360,000 tested, 0.36% active. AID 588489; in the data active means inhibition above about 35%, passing the limit was not always enough;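 further: plate controls were DMSO wells with GST-MLLE for no effect and wells lacking GST-MLLE protein for full effect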
# eIF4H FP inh = inhibitors of RNA binding by human eIF4H; 290,000 tested, 0.94% active; eIF4H fluorescence polarization binding assay; inhibition, % at 35 µM; Q15056;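 further: calls also rest on retests at 20 µM and on dose response follow-up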
# eIF4E 4G PPI = blocks eIF4E binding to eIF4G. inhibition, % at 21.7 µM. P63073+Q04637. 220,000 tested, 0.37% active. AID 782. TR-FRET eIF4E-eIF4GI(517-606) binding, 2 h;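 active means inhibition above about 30%, limit read from the data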;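 further: 0% = full FRET control wells and 100% = background wells lacking eIF4GI fragment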
# PfM18AAP inh-2 = confirmation of Plasmodium falciparum M18 aspartyl aminopeptidase inhibitors; shares compounds with PfM18AAP inh-1; recombinant PfM18AAP, H-Glu-NHMec fluorogenic cleavage; inhibition, % at 7.35 µM; 2,400 tested, 28% active; AID 2170;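 active means mean inhibition over replicate wells above the hit cutoff set for the earlier primary screen, cut at about 29% in these data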;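 further: 0% = median of test compound wells and 100% = 2 mM ZnCl2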
# CTSL1 counter = Cathepsin L (human) inhibition, confirmation; purified cathepsin L1, Z-Leu-Arg-MCA fluorescence; inhibition, % at 5.96 µM; shares compounds with PfM18AAP inh-1; 2,400 tested, under 10 active;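 active means average inhibition across replicates above the hit cutoff set in the earlier primary screen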;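 further: 0% = median of test compound wells and 100% = Z-Phe-Ala-diazomethylketone 1 µM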
# Target sequence (P07711 whole entry, looked up): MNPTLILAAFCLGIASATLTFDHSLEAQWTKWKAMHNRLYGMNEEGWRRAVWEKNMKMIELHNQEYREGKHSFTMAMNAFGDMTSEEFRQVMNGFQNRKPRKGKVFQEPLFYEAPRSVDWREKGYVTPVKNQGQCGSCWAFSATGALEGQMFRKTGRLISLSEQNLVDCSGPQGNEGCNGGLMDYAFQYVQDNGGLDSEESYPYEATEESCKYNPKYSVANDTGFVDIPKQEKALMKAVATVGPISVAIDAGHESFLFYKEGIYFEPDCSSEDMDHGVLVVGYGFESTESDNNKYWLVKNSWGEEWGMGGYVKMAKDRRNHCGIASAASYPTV
# * = called active by the depositor; u = inconclusive; x = no result shown. Unless noted, how the calls were made is not given here.
SMILES,PABP FP inh,PfM18AAP inh-1,PERK inhibitor,PABP1 MLLE inh,eIF4H FP inh,eIF4E 4G PPI,PfM18AAP inh-2,CTSL1 counter
CCSc1nnc(NC(=O)c2cccc3ccccc23)s1,16.1,0.6,0.1,3.8,-1.4,-1.6,x,x
CN(C)CCOC1c2ccccc2CCc2ccc3ccccc3c21 (centres undefined),x,x,x,-10.8,x,x,x,x
Cc1ccc(NC(=S)C2=C(O)c3sccc3N(C)S2(=O)=O)cc1,7.4,48.9*,0.0,40.7*,-4.2,3.4,-32.3,4.5
CC1CN(Cc2nc3c(c(=O)n(C)c(=O)n3C)n2Cc2ccccc2)CC(C)O1 (centres undefined),-6.9,55.4*,0.3,-10.6,-10.8,-0.4,-55.1,1.2
O=C(/C=C/c1ccc(O)c(O)c1)NC(=O)c1ccccc1O,23.1,77.2*,x,-4.5,38.3,x,62.3*,-0.9
CC(C)(C)OC(=O)N1CCC(C(=O)N[C@H](C(=O)O)c2ccccc2)(c2ccccc2)CC1,-10.6,-3.8,x,2.1,-1.4,x,x,x
CC(=O)Cc1nsc(NC(=O)c2cc(-c3cccc(C(F)(F)F)c3)oc2C)n1,-0.1,-0.5,0.2,-10.2,-5.3,1.4,x,x
O=C(Oc1ccc(Br)cc1C(=S)N1CCOCC1)c1ccc(F)cc1,-8.6,32.5*,x,33.4,0.0,x,-17.8,10.4
CN1/C(=C\C(=O)CSc2cccc[n+]2[O-])C(C)(C)c2ccccc21,-14.8,49.2*,-0.8,-41.1,9.4,-2.0,-42.2,-4.0
CCOc1ccccc1C=C1SC(=S)N(CC)C1=O,x,x,x,5.8,x,x,x,x
O=C(NN1C(=O)CSC1=S)C(=O)NN1C(=O)CSC1=S,10.8,40.7*,0.2,13.2,75.2,-1.2,52.4*,-1.5
Cc1cccnc1Nc1nc(-c2ccc(O)cc2)cs1,3.1,34.4*,-0.3,21.1,-1.6,-2.0,30.2*,3.2
O=C1CN(CC(=O)Nc2cccc(Cl)c2Cl)c2ccccc2N1,-4.9,-5.9,0.1,-76.6,-12.1,-5.9,x,x
COc1ccc(C2C3=C(CCCC3=O)N(CC(=O)O)C3=C2C(=O)CCC3)cc1Cl,24.4,17.3,x,6.8,10.7,x,x,x
CCCC1c2ccc(C)n2CCN1C(=O)Nc1ccccc1Cl (centres undefined),-2.4,2.1,0.1,28.1,u,-1.1,x,x
Oc1ccc(/C=N/Nc2nc(N3CCCC3)nc(N3CCCC3)n2)cc1O,2.0,54.1*,-0.5,5.3,-0.3,-2.2,28.1*,4.8
O=c1oc2ccccc2c2oc3cc(O)c(O)cc3c12,80.4*,68.4*,0.0,18.5,100.7*,8.8,73.8*,2.8
CCOc1cccc2cc(C(=O)NCCC3=CCCCC3)c(=O)oc12,10.9,3.8,0.7,-9.6,-2.3,2.0,x,x
COC(=O)c1ccc2nc(C3CCCCC3)c(Cc3cccc(Cl)c3)n2c1,x,x,x,-0.9,x,x,x,x
O=C(Nn1cnnc1)c1csc2ccccc12,3.8,72.3*,0.4,1.6,-1.6,0.0,73.2*,-4.6
Cc1ccccc1OCCc1c(C)[nH]c(=S)[nH]c1=O,3.8,0.7,0.0,8.1,3.2,-3.6,x,x
CC1CCN(c2cc(N)c(Cl)cc2[N+](=O)[O-])CC1,0.3,0.1,0.0,-3.3,-2.4,-0.6,x,x
CCNC1=C(Cl)C(=O)c2ccccc2C1=O,9.7,8.0,0.8,7.2,-13.0,5.2,x,x
COc1ccc(C(=O)NCc2ccncc2)cc1S(=O)(=O)N1CCOCC1,x,x,x,13.9,x,x,x,x
Cc1ccc(NC(=O)NNc2cccc(Cl)n2)cc1,0.4,52.6*,1.7,11.0,-1.8,3.5,24.5,-4.7
SMILES,PABP FP inh,PfM18AAP inh-1,PERK inhibitor,PABP1 MLLE inh,eIF4H FP inh,eIF4E 4G PPI,PfM18AAP inh-2,CTSL1 counter
Cn1cnnc1SCC(=O)c1ccc(O)c(O)c1,-17.9,53.3*,0.0,-10.0,6.3,0.1,34.9*,2.8
CCOC(=O)C1CCCN(C(=O)Cn2cnc3c2c(=O)n(C)c(=O)n3C)C1 (centres undefined),-6.9,-6.3,-0.4,9.9,5.7,-0.5,x,x
Cc1cccc(C(=O)NC(=S)NNC(=O)c2cccs2)c1,7.0,33.5*,1.3,30.0,1.4,7.3,-27.5,1.7
O=C(CC1C(=O)NCCN1Cc1cccc(F)c1)NCCCOc1cccnc1 (centres undefined),14.4,7.6,x,18.7,17.4,x,x,x
NS(=O)(=O)c1ccc(NC(=S)NC2CCCCCC2)cc1,-2.6,44.2*,1.2,8.5,3.8,-4.8,0.4,3.0
CC(Oc1ccc(Br)cc1)C(=O)O/N=C(\N)c1ccncc1 (centres undefined),9.7,3.0,x,-3.7,-5.9,x,x,x
CC(=O)C1=C(c2ccccc2)NC(=O)NC1c1ccc(O)c(O)c1 (centres undefined),-0.2,76.8*,0.3,13.7,0.0,2.6,71.1*,-5.9
O=C(CS(=O)(=O)c1ccccc1)NCc1ccc(Cl)cc1,3.4,1.0,x,-5.9,-1.0,x,x,x
COc1ccc(C2c3c(noc3C)CC(C)(O)C2C(C)=O)cc1 (centres undefined),0.1,-2.3,0.0,-5.8,5.8,-0.5,x,x
Oc1cccc(/C=N/N2CCCCC2)c1O,2.0,44.7*,x,11.0,-12.1,x,21.5,-3.1
O=C1c2cccc3cccc(c23)C(=O)N1/N=C/c1ccc(O)cc1O,2.8,8.7,0.8,-20.9,-2.6,-2.4,x,x
Cc1ccc(-c2nc3ccccc3[nH]2)cc1NC(=O)c1sc2cc(Cl)ccc2c1Cl,-4.5,1.1,0.1,1.5,-3.5,-4.1,x,x
CN(C)C(=O)CCSc1nnc(-c2ccncc2)o1,-3.4,3.4,1.0,-10.8,3.9,-0.5,x,x
Cc1c(Cl)cccc1NC(=O)CNc1ccccc1F,-14.7,-10.2,-0.2,2.3,-10.5,3.2,x,x
COc1cc(C2CC(=O)Oc3c2c(=O)n(C)c2ccccc32)cc(OC)c1OC (centres undefined),-5.8,0.7,0.1,-9.0,-8.6,2.4,x,x
CCCN1C(=O)C(=O)c2cc(Cl)ccc21,x,x,x,3.9,x,x,x,x
O=C(Cc1ccc2c(c1)OCCO2)c1c(O)cc(O)cc1O,-1.7,38.7*,1.8,1.7,-15.8,0.9,27.7,1.1
CCn1c(=O)n(CC)c2cc(N3CCCC3)c(NC(=O)c3ccc(F)cc3)cc21,-8.4,34.9*,x,15.3,-0.6,x,-54.0,5.1
COc1ccc(Br)cc1CNc1ccc(O)cc1,46.0,42.0*,-0.2,1.1,43.5,-7.0,-23.8,-3.2
Cc1cc(=O)[nH]c(SCC(=O)NNC(=O)Cc2ccccc2)n1,12.2,35.5*,1.1,0.0,-4.1,0.5,2.2,-4.8
COc1cccc(Nc2nc(-c3ccc(O)cc3)cs2)c1,-4.1,43.1*,0.6,9.1,2.0,1.6,33.7*,-1.2
